Measurements from PubChem BioAssay (NCI).
This is part of a sample that, as a whole, favours compounds with a hit. Of some 83,000 tested, about 20% had one in any assay.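 Plates (96-well) were seeded with cells, treated with compound at one concentration, and incubated for 48 hours before percent growth was determined.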 Unmarked numbers belong to inactive results. The source made the active and inactive calls. The calls were made as follows: active = growth percent below 10; inactive = the rest.

Tested on: MDA-MB-468 breast
Test: NCI-60 one-dose screen, 48 h (100 = growth as untreated, 0 = no growth, -100 = all killed)
Settings: 10 µM unless noted

| Compound | growth |
| --- | --- |
| O=c1n(CC2CO2)c(=O)n(CC2CO2)n1CC1CO1 (stereo unspecified) | 25.6% |
| CCCCCCCCCCCCCCCC1=NCC[N+]1(CCO)CCO | 55.2% |
| COc1ccc2c(c1)c(-c1nc(-c3c[nH]c4ncccc34)cs1)cn2CCN | 1.91% (active) |
| CCCCCCCCCCCCCCCCCC1=NCCCN1CCO | 110% |
| CCN(CCNc1ccc(C)c2sc3cc(Cl)ccc3c(=O)c12)CC(C)O (stereo unspecified) | 62.2% |
| Oc1cccc2oc(=S)[nH]c12 | 105% |
| CC(=O)Nc1ccc(S(=O)(=O)N2C(=O)CCC2C(=O)Nc2ccccc2)cc1 (stereo unspecified) | 40.3% |
| COc1ccc(-c2nn(-c3cccc(Cl)c3)cc2-c2cc(-c3ccccc3)[nH]c(=O)c2C#N)cc1 | 16.4% |
| CCN(CC)CCOc1ccc(/C(=C(\C)c2ccc(F)c(OC)c2)c2ccc(Cl)cc2)cc1 | -15.7% (active) |
| OC(c1cc(C23CC4CC(CC(C4)C2)C3)nc2c(Cl)cc(Cl)cc12)C1CCCCN1 (stereo unspecified) | -89.7% (active) |
| O=C(C[C@]1(O)C(=O)Nc2ccc(Br)cc21)c1ccco1 | 109% |
| Cc1ccc(NC2=C(Cl)C(=O)c3nc(C)ccc3C2=O)c(C)c1 | -70.2% (active) |
| COc1ccc2c(c1)CCc1c-2n[nH]c1-c1[nH]nc2c1CCc1cc(OC)ccc1-2 | -6.6% (active) |
| COc1ccc2c(c1)cn1c3ccc(O)cc3nc(N)c21 | 14.2% |
| O=C1c2ccccc2C2N1CCC1CCc3ccccc3N12 (stereo unspecified) | 95.1% |
| Cc1ccc(-c2cc(-c3ccc(C)cc3)nc(N3CCN(CCNc4ccnc5cc(Cl)ccc45)CC3)n2)cc1 | 36.4% |
